Experiment [1] is described as follows: NCI Yeast Anticancer Drug Screen. Data for the rad50 strain (AID 155).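 Also: 0% = growth of vehicle-only cultures of the same strain.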 To be noted: S. cerevisiae rad50 strain growth inhibition, hits give high values. The gist of the method: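 Compounds were tested on a yeast strain with an engineered DNA damage repair alteration; the reported value is growth inhibition normalised to vehicle treatment.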
A short description of experiment [2]: NCI Yeast Anticancer Drug Screen. Data for the mec2-1 strain (AID 157). To be noted: S. cerevisiae mec2-1 strain, hits give high values. The procedure, abridged: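 mec2-1 yeast strain, carrying an alteration in DNA damage repair or cell cycle control, was exposed to compounds; growth inhibition was measured relative to vehicle-treated controls.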
Experiment [3] can be described thus: NCI Yeast Anticancer Drug Screen. Data for the sgs1 mgt1 strain (AID 161).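 Also: 0% = growth of cultures given vehicle only.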 The note with it: S. cerevisiae sgs1 mgt1 strain, hits give high values. The procedure, abridged: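 Compounds are added to genetically altered yeast, and growth is compared with cultures given vehicle alone to give percent inhibition.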
Experiment [4] can be described thus: NCI Yeast Anticancer Drug Screen. Data for the cln2 rad14 strain (AID 165).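 Also: 0% = growth equal to vehicle treated cultures.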 The note with it: S. cerevisiae cln2 rad14 strain, hits give high values. The gist of the method: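 Yeast carrying cln2 and rad14 alterations (cell cycle control and DNA damage repair) were exposed to compounds. Growth inhibition was measured against vehicle-treated controls.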
Experiment [5] in a line: NCI Yeast Anticancer Drug Screen. Data for the bub3 strain (AID 167). To be noted: S. cerevisiae bub3 mutant strain, hits give high values. The procedure, abridged:
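Growth of a checkpoint-deficient yeast mutant is measured after compound exposure. Values represent inhibition relative to vehicle.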

A short description of experiment [6]: NCI Yeast Anticancer Drug Screen. Data for the mlh1 rad18 strain (AID 175). To be noted: S. cerevisiae mlh1 rad18 strain growth inhibition, hits give high values. The procedure, abridged:
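Growth inhibition of the yeast strain was measured after compound exposure and expressed relative to vehicle-treated controls. The strain carries defined defects in DNA damage repair.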

Setting [7] is: at 5.0 µM (retest, dose inferred, filed as 0.5).
Where [8] appears, read: at 50.0 µM (retest, dose inferred, filed as 5.0).

This is part of a sample that, as a whole, favours compounds with a hit. Of some 79,000 tested, about 15% had one in any assay. Values without a mark were called inactive. The source made the active and inactive calls. Rule as the data show it: active = growth inhibition above about 70%; inactive = the rest.

As to `CC(C)OC(=O)c1ccccc1C(=C1C=C(Br)C(=O)C(Br)=C1)c1cc(Br)c(O)c(Br)c1`, the growth inhibition in experiment [1] (setting [7]) is 85% (active); in experiment [1] (setting [8]), 95% (active); in experiment [1] (at 50.0 µM), 90.7% (active); in experiment [2] (setting [7]), 88% (active); in experiment [2] (setting [8]), 98% (active); in experiment [2] (at 50.0 µM), 91.9% (active). In addition, the growth inhibition in experiment [3] (setting [7]) was 70% (active); in experiment [3] (setting [8]) it was 95% (active); in experiment [3] (at 50.0 µM) it was 90.9% (active); in experiment [4] (setting [7]) it was 96% (active); in experiment [4] (setting [8]) it was 97% (active); in experiment [4] (at 50.0 µM), 88.2% (active). Moreover, the growth inhibition in experiment [5] (setting [7]) was 94% (active); in experiment [5] (setting [8]), 97% (active); in experiment [5] (at 50.0 µM), 91% (active); in experiment [6] (setting [7]), 96% (active); in experiment [6] (setting [8]), 96% (active); in experiment [6] (at 50.0 µM), 90.5% (active).
Consider `CC(=O)Oc1c2c(c(OC(C)=O)c3c1n(C(C)=O)c1ccccc1n3C(C)=O)n(C(C)=O)c1ccccc1n2C(C)=O`, for which the growth inhibition in experiment [1] (setting [7]) was 50%; in experiment [1] (setting [8]), 50%; in experiment [1] (at 50.0 µM) it was 78.2% (active); in experiment [2] (setting [7]) it was 42%; in experiment [2] (setting [8]), 42%; in experiment [2] (at 50.0 µM), 74.8% (active). The growth inhibition was 34% in experiment [3] (setting [7]); 34% in experiment [3] (setting [8]); 79.7% (active) in experiment [3] (at 50.0 µM); 26% in experiment [4] (setting [7]); 26% in experiment [4] (setting [8]); 62.5% in experiment [4] (at 50.0 µM). In addition, the growth inhibition was 44% in experiment [5] (setting [7]); 44% in experiment [5] (setting [8]); 69.8% in experiment [5] (at 50.0 µM); 51% in experiment [6] (setting [7]); 51% in experiment [6] (setting [8]); 69.7% in experiment [6] (at 50.0 µM).
As for `CCCC/C=C\CCCCCCCCCC1=C(O)C(=O)C=C(OC)C1=O`, the growth inhibition is 65% in experiment [1] (setting [7]); 83% (active) in experiment [1] (setting [8]); 60.9% in experiment [1] (at 50.0 µM); 64% in experiment [2] (setting [7]); 89% (active) in experiment [2] (setting [8]); 69.6% in experiment [2] (at 50.0 µM). The growth inhibition in experiment [3] (setting [7]) was 74% (active); in experiment [3] (setting [8]) it was 91% (active); in experiment [3] (at 50.0 µM) it was 65.3%; in experiment [4] (setting [7]), 40%; in experiment [4] (setting [8]) it was 62%; in experiment [4] (at 50.0 µM), 42.5%. The growth inhibition in experiment [5] (setting [7]) is 77% (active); in experiment [5] (setting [8]), 86% (active); in experiment [5] (at 50.0 µM) it was 63%; in experiment [6] (setting [7]) it was 71% (active); in experiment [6] (setting [8]), 87% (active); in experiment [6] (at 50.0 µM), 57.7%.
In the case of `COc1cc(C2=NCCO2)cc(OC)c1OC`, the growth inhibition in experiment [1] (setting [7]) was -158%; in experiment [1] (setting [8]), -155%; in experiment [1] (at 50.0 µM) it was 9.4%; in experiment [2] (setting [7]), -45%; in experiment [2] (setting [8]) it was -52%; in experiment [2] (at 50.0 µM), -5.5%. Moreover, the growth inhibition in experiment [3] (setting [7]) was -62%; in experiment [3] (setting [8]), -60%; in experiment [3] (at 50.0 µM), -3.85%; in experiment [4] (setting [7]) it was -59%; in experiment [4] (setting [8]), -62%; in experiment [4] (at 50.0 µM), 61.9%. For the same molecule, the growth inhibition in experiment [5] (setting [7]) is -67%; in experiment [5] (setting [8]), -79%; in experiment [5] (at 50.0 µM), 0.55%; in experiment [6] (setting [7]) it was -196%; in experiment [6] (setting [8]), -117%; in experiment [6] (at 50.0 µM), 3.95%.
Consider `Cn1nc(N)c2cccnc21`, for which the growth inhibition in experiment [1] (setting [7]) is 3%; in experiment [1] (setting [8]), 19%; in experiment [1] (at 50.0 µM) it was -1.25%; in experiment [2] (setting [7]), -5%; in experiment [2] (setting [8]) it was 3%; in experiment [2] (at 50.0 µM), 1.7%. Further, the growth inhibition is -1% in experiment [3] (setting [7]); 6% in experiment [3] (setting [8]); 14.3% in experiment [3] (at 50.0 µM); 3% in experiment [4] (setting [7]); 1% in experiment [4] (setting [8]); 45.1% in experiment [4] (at 50.0 µM). The growth inhibition was 2% in experiment [5] (setting [7]); 2% in experiment [5] (setting [8]); -6.1% in experiment [5] (at 50.0 µM); 1% in experiment [6] (setting [7]); 10% in experiment [6] (setting [8]); 0.35% in experiment [6] (at 50.0 µM).
With `CCN1/C(=C/C(C)=C/c2sc3ccccc3[n+]2CC)Sc2ccccc21`, the growth inhibition is 98% (active) in experiment [1] (setting [7]); 97% (active) in experiment [1] (setting [8]); 92% (active) in experiment [1] (at 50.0 µM); 97% (active) in experiment [2] (setting [7]); 100% (active) in experiment [2] (setting [8]); 94% (active) in experiment [2] (at 50.0 µM). Moreover, the growth inhibition in experiment [3] (setting [7]) was 98% (active); in experiment [3] (setting [8]), 100% (active); in experiment [3] (at 50.0 µM), 94% (active); in experiment [4] (setting [7]), 97% (active); in experiment [4] (setting [8]) it was 99% (active); in experiment [4] (at 50.0 µM), 93.7% (active). Further, the growth inhibition in experiment [5] (setting [7]) was 98% (active); in experiment [5] (setting [8]), 99% (active); in experiment [5] (at 50.0 µM), 92.8% (active); in experiment [6] (setting [7]), 98% (active); in experiment [6] (setting [8]), 99% (active); in experiment [6] (at 50.0 µM), 92% (active).
In the case of `CCOC(=O)C1CSC(c2c(CO)cnc(C)c2O)N1` (stereo not given), the growth inhibition in experiment [1] (setting [7]) was -1%; in experiment [1] (setting [8]), 5%; in experiment [1] (at 50.0 µM) it was 47.6%; in experiment [2] (setting [7]), -8%; in experiment [2] (setting [8]), -3%; in experiment [2] (at 50.0 µM), 0.75%. Also, the growth inhibition in experiment [3] (setting [7]) is -3%; in experiment [3] (setting [8]) it was 2%; in experiment [3] (at 50.0 µM) it was 9.55%; in experiment [4] (setting [7]) it was 4%; in experiment [4] (setting [8]), 7%; in experiment [4] (at 50.0 µM), -4.1%. In addition, the growth inhibition is 2% in experiment [5] (setting [7]); 14% in experiment [5] (setting [8]); 10.8% in experiment [5] (at 50.0 µM); 2% in experiment [6] (setting [7]); 5% in experiment [6] (setting [8]); 18.1% in experiment [6] (at 50.0 µM).
In the case of `Cc1cc(C)c(CCCC(=O)c2c(C)cc(C)cc2C)c(C)c1`, the growth inhibition in experiment [1] (setting [7]) was -7%; in experiment [1] (setting [8]), 28%; in experiment [1] (at 50.0 µM), 9.85%; in experiment [2] (setting [7]) it was -4%; in experiment [2] (setting [8]) it was 1%; in experiment [2] (at 50.0 µM), -1.6%. Further, the growth inhibition was -7% in experiment [3] (setting [7]); 23% in experiment [3] (setting [8]); 9.85% in experiment [3] (at 50.0 µM); 1% in experiment [4] (setting [7]); -10% in experiment [4] (setting [8]); 29.1% in experiment [4] (at 50.0 µM). The growth inhibition in experiment [5] (setting [7]) was 1%; in experiment [5] (setting [8]), 6%; in experiment [5] (at 50.0 µM), 15.6%; in experiment [6] (setting [7]), -3%; in experiment [6] (setting [8]) it was -12%; in experiment [6] (at 50.0 µM) it was 9.75%.
For `CN(C)CCNc1ccc([N+](=O)[O-])c2nc3ccccc3c(N)c12`, the growth inhibition is -34% in experiment [1] (setting [7]); -7% in experiment [1] (setting [8]); -1.9% in experiment [1] (at 50.0 µM); -37% in experiment [2] (setting [7]); 6% in experiment [2] (setting [8]); -40.8% in experiment [2] (at 50.0 µM). Besides, the growth inhibition in experiment [3] (setting [7]) was 34%; in experiment [3] (setting [8]), -24%; in experiment [3] (at 50.0 µM), 45.9%; in experiment [4] (setting [7]), -17%; in experiment [4] (setting [8]) it was 0%; in experiment [4] (at 50.0 µM), 8.55%. In addition, the growth inhibition in experiment [5] (setting [7]) was -8%; in experiment [5] (setting [8]), 12%; in experiment [5] (at 50.0 µM), -7.15%; in experiment [6] (setting [7]) it was -53%; in experiment [6] (setting [8]) it was -10%; in experiment [6] (at 50.0 µM) it was 65.8%.
As to `N#CC1=C(N)OC(c2ccccc2)=C(C#N)C1c1ccccc1` (stereo not given), the growth inhibition in experiment [1] (setting [7]) is 90% (active); in experiment [1] (setting [8]) it was 99% (active); in experiment [1] (at 50.0 µM), 99.2% (active); in experiment [2] (setting [7]), 97% (active); in experiment [2] (setting [8]), 100% (active); in experiment [2] (at 50.0 µM) it was 99.5% (active). For the same molecule, the growth inhibition in experiment [3] (setting [7]) is 96% (active); in experiment [3] (setting [8]) it was 100% (active); in experiment [3] (at 50.0 µM), 99.3% (active); in experiment [4] (setting [7]), 98% (active); in experiment [4] (setting [8]), 99% (active); in experiment [4] (at 50.0 µM), 99.2% (active). Moreover, the growth inhibition is 98% (active) in experiment [5] (setting [7]); 99% (active) in experiment [5] (setting [8]); 99.5% (active) in experiment [5] (at 50.0 µM); 97% (active) in experiment [6] (setting [7]); 99% (active) in experiment [6] (setting [8]); 99.3% (active) in experiment [6] (at 50.0 µM).

These data come from PubChem BioAssay (NCI).
